CBFb RUNX1 block – CBF-beta/RUNX1 interaction disruption. AID 1477. 230,000 tested, under 10 active. Q01196+Q13951. Potency, µM (highest dose often 59.8 µM), actives largely listed as inhibitors. AlphaScreen CBFb-His/RUNX1-biotin binding, biochemical
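CBF-beta (His) and RUNX1 (biotin), 30 nM each; 20 min preassociation; + compound, 15 min; + beads 50 ng each (Ni, streptavidin), 90 min; RT; AlphaScreen read.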
hERG WT inh – KCNH2 (human, wildtype) channel inhibition; AID 720551; 0.37% of 340,000 active; U2OS, BacMam KCNH2, thallium flux FluxOr; active compounds read low; Q12809; activity change, % at 1.84 µM;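 active means maximum activity change below -70%; inconclusive means maximum activity change between -70% and -50%; inactive means maximum activity change above -50%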
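U2OS cells were transduced with wild-type KCNH2 virus (2.03 x 10^8 / mL) for 4 h at room temperature, then cultured overnight at 37 C. Thallium flux was read with FluxOr dye. Rate constants were normalized to DMSO controls.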
KCNH2 3.1 inh – KCNH2 3.1 (human) potassium channel inhibition; AID 720553; 0.95% of 340,000 active; activity change, % (tested at about 1.8 µM); U2OS KCNH2 3.1, thallium flux FluxOr; active compounds read low;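 active means maximum activity change below -70%; inconclusive means maximum activity change from -70% to -50%; inactive means maximum activity change above -50%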;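 further: thallium influx rate constant from kinetic fluorescence after stimulation buffer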
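FluxOr-based Tl+ influx in U2OS cells transduced with KCNH2 3.1 virus; rate constants normalized to DMSO controls.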
MBNL1-CUG inh – blocks human MBNL1 binding to CUG repeat RNA; TR-FRET MBNL1-His/biotin-(CUG)12 binding, 665/545 ratio; Q9NR56; Potency, µM (doses to about 57.5 µM), hits mostly inhibitors; AID 2675; 0.036% of 280,000 active; active means well fitted inhibition curve with a large enough effect in the signal ratio, with a control signal flat, not every such curve was filed as active; inconclusive means small, poorly fitted or top-dose-only effect, or effect the other way, or a change in a side signal; inactive means no such curve, though single readings can be large or run the other way; the % refers to the signal ratio
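TR-FRET readout: Ex 340 nm, 665/545 nm emission ratio, normalized to buffer-only (basal) and MBNL1-(CUG)12 controls. Complex of MBNL1-His with Biotin-(CUG)12, compounds 92 nM–58 uM, incubated 60 min at room temperature.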
VDR inh – vitamin D3 receptor (human) inhibition; P11473; VDR-SRC2-3 peptide fluorescence polarization, 2 h; Potency, µM, most hits filed as inhibitors; 0.93% of 400,000 active
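Compounds are added to VDR with labelled SRC2-3 coactivator peptide and held 2 h at room temperature. Inhibition of the VDR–peptide interaction is then read as a change in fluorescence polarization.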
PLK1 PBD block – blocks phosphopeptide binding to human PLK1 polo-box domain. P53350. Plk1 PBD binding of FITC phosphopeptide, fluorescence polarization. Potency, µM, usual class: inhibitors. 2.8% of 360,000 active. AID 720504; further: series mostly up to about 57 µM; nearly all actives have a fitted effect of over 65% in size
Target sequence (P53350 whole entry, looked up, the tested form may be a part): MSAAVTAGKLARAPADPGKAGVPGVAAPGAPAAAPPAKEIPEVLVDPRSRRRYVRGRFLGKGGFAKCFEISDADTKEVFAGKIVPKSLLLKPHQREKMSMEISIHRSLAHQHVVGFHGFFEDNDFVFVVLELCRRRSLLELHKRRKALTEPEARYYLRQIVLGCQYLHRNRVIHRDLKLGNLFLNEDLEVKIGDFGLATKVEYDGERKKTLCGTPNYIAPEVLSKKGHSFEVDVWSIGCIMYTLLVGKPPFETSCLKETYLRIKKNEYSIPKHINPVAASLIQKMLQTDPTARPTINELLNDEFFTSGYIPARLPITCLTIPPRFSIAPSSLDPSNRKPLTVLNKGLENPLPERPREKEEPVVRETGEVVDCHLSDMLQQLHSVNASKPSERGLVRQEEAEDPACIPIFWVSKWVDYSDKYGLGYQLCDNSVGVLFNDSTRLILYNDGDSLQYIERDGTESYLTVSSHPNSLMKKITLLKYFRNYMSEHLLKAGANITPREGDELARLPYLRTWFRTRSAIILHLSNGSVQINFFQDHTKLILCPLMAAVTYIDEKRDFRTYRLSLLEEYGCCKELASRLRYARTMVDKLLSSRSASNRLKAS
A number is an active result; 0 = inactive; ? = inconclusive; - = no result shown; [ ] = another dose, or the depositor's remark. Sampled rows, rich in hits. Any-hit rate of the full collection: about 3.8%. Unless noted, the call rests on the fitted dose curve; in most records, active means well fitted curve in the direction sought with a large enough effect; inconclusive means small, poorly fitted or top-dose-only effect, or another doubt; inactive means no such curve, though single readings can be large; an effect the other way counts as inactive or inconclusive.

SMILES	CBFb RUNX1 block	hERG WT inh	KCNH2 3.1 inh	MBNL1-CUG inh	VDR inh	PLK1 PBD block
COc1ccc(-c2nc3scc(CCNS(=O)(=O)c4ccc5c(c4)OCCO5)n3n2)cc1	-	-	-	-	0	-
CCCOC(=O)c1cccc(NC(=O)C(C)(C)C)c1	0	0	0	0	0	0
O=c1[nH]c2ccccc2c(O)c1-c1ccccc1[N+](=O)[O-]	0	0	0	0	0	24µM
COc1ccccc1N(Cc1cc(=O)[nH]c2ccccc12)C(=O)c1cccc([N+](=O)[O-])c1	0	0	0	?	?	30µM
CCOc1ccc(CNC(=O)C2CCN(c3nnc(-n4c(C)ccc4C)s3)CC2)cc1	-	-	-	-	0	-
Cc1nnc2sc(COc3ccccc3)nn2c1=O	-	0	0	0	0	0
C=CC(=O)N1C/C(=C/c2ccc(F)cc2)C(=O)/C(=C\c2ccc(F)cc2)C1	-	0	0	-	10µM	?
C=CCN1CCN(c2nc3ccccc3nc2C#N)CC1	0	-	-	-	35.5µM	-
CN(C)Cc1c(C(=O)N/N=C/c2ccc(-c3ccccc3)cc2)nnn1-c1nonc1N	-	0	-93	0	?	21µM
Cc1c(C(=O)NCc2ccc3c(c2)OCCO3)sc(=O)n1Cc1ccc2c(c1)OCO2	-	-	-	-	-	0
NC(=O)c1c(NC(=O)C2CC=CCC2C(=O)O)sc2c1CCCCC2 (centres undefined)	-	0	0	0	70.8µM	26.7µM
Cc1ccc(CNC(=O)Nc2cn(CC(C)C)c(=O)c3ccccc23)cc1	-	-	-	-	0	-
CCc1ccc(NC(=O)Cc2ccc(-n3cccc3)cc2)cc1	0	0	0	0	0	0
O=C(NCc1ccc(F)cc1)c1c2c(nc3ccccc13)CCC2	?	0	0	0	0	24µM
CCC(=O)c1ccc(OCC(O)CN2CCN(C(c3ccccc3)c3ccccc3)CC2)cc1 (centres undefined)	0	-88	-98	0	0	0
c1ccc(OCCOCCN2CCN(C(c3ccccc3)c3ccccc3)CC2)cc1	0	-78	-86	0	0	0
COc1cccc(CNC(=O)CCN2C(=O)[C@@H]3Cc4ccccc4CN3C2=O)c1	-	0	0	0	?	27µM
O=S(=O)(c1cccc(Br)c1)N1CCN(c2ccnc3cc(Cl)ccc23)CC1	-	0	-	0	0	0
CCOC(=O)C1=C(C)NC(SC)=C(C#N)C1CC(C)C (centres undefined)	0	0	0	0	0	0
OCC1(Cc2cccc(Cl)c2)CCCN(Cc2ccc(F)c(F)c2)C1 (centres undefined)	-	0	?	0	0	0
CC(C)NC(=O)CN1C(=O)CSc2ccc(S(=O)(=O)N3CCCC3)cc21	-	0	0	0	0	24µM
COc1ccc(NC(=S)Nc2ccc3nsnc3c2)cc1	0	0	0	?	89.1µM	13.4µM
CC1CCN(c2nc3c(S(=O)(=O)c4ccc(Cl)cc4)nnn3c3ccsc23)CC1	-	-	-	-	0	-
CCC(CC)c1nnc(NC(=O)c2ccco2)s1	0	0	0	0	0	21.2µM
Cc1cc(C)cc(NC(=O)CCCN2C(=O)C(c3ccccc3)Oc3cccnc32)c1 (centres undefined)	-	0	0	0	0	24µM
SMILES	CBFb RUNX1 block	hERG WT inh	KCNH2 3.1 inh	MBNL1-CUG inh	VDR inh	PLK1 PBD block
CCN(CC)C(=O)Cn1c(=O)n(Cc2ccc(C(=O)NCCc3ccc(OC)c(OC)c3)cc2)c(=O)c2ccccc21	-	-	-	-	0	-
Cc1ccc(NC(=O)C(C)N2CCc3ccccc3C2)cc1 (centres undefined)	-	0	-114.5	0	?	0
COc1ccc2cc(C#N)c(SCC(=O)OCc3ccccc3)nc2c1	-	-	-	-	0	-
COc1cc(Cl)c(C)cc1NC(=O)c1cc(CN2CCOCC2)on1	-	-	-	-	0	-
O=C(Cc1ccc(-n2cccc2)cc1)NCc1cccs1	0	0	-88.5	0	0	0
CCOC(=O)CC1=NN(c2ccccc2)C(=O)/C1=C\c1ccc(OC)cc1OC	0	0	0	-	50.1µM	2.67µM
Cc1cc(C)c2nc(N3C(=O)C(O)=C(C(=O)c4ccco4)C3c3cccc(O)c3)sc2c1 (centres undefined)	-	0	0	-	79µM	27µM
CCN=c1scc(C)n1/N=C/c1ccsc1	0	0	0	0	?	0
CCN(CC)CC(=O)c1ccc(-c2ccccc2)cc1	0	0	0	0	39.8µM	?
Cc1cc2oc(C(=O)Nc3cccc(-c4nc5ccccc5o4)c3)c(C)c2cc1C	-	-	-	-	0	-
Cc1c(N2C(=O)/C(=C\C3CC=CCC3)SC2=S)c(=O)n(-c2ccccc2)n1C (centres undefined)	0	0	0	0	50µM	?
CN(C)c1ncc(C2=C(Cl)C(=O)C(N3CCCC3)=C(Cl)C2=O)s1	-	0	0	-	28µM	7.5µM
O=C(COC(=O)c1cccc([N+](=O)[O-])c1)NCC1CCCO1 (centres undefined)	0	0	0	?	0	26.7µM
COc1cc(/C=N/NC(=O)CN2CCCCC2)ccc1OCc1ccc(Br)cc1	0	0	-90	-	0	0
Cc1ccc(/C=C/C(=O)NCCCN2CCN(CCCNC(=O)/C=C/c3ccc(C)cc3)CC2)cc1	0	-119	-122	0	0	0
COc1cc(-c2coc3cc(OC)c(OC)c(OC)c3c2=O)cc(OC)c1OC	0	-	-	-	0	-
OCC1(Cc2ccccc2)CCN(C2CCN(c3ccc(F)c(F)c3)CC2)CC1	0	0	-91	0	0	0
O=C(CSc1nnc(COc2ccccc2)o1)c1ccccc1	0	0	-99	0	0	0
Cc1ccc(SSc2cc(C)ccc2N)c(N)c1	-	0	0	-	6.3µM	0.34µM
Cc1ccc(NC(=S)N/C(=N/S(=O)(=O)c2ccccc2)c2ccccc2)cc1	0	0	0	0	0	24µM
COc1ccc(-c2cc3ccc(O)c(CN4CCC(C)CC4)c3oc2=O)cc1	-	-	-	-	0	-
CC(=O)CSc1ncnc2sc3c(c12)CCC3	0	0	0	0	0	0
O=C1C(=O)N(CCCn2ccnc2)C(c2ccc(Br)cc2)/C1=C(\O)c1ccc2c(c1)OCCO2 (centres undefined)	-	0	0	0	0	0
OCCN1CCN(CC(O)COCCOc2ccc(Br)cc2)CC1 (centres undefined)	0	0	0	0	18µM	11µM
S=C(Cc1ccccc1)NCCc1ccccc1	-	0	0	-	0	0
COc1ccc(CCNC(=O)CCCn2nc(C)c3sc4ccccc4c3c2=O)c(OC)c1	-	-	-	-	0	-
COc1cc(/C=C/c2nc(C#N)c(N3CCCCCC3)o2)cc(OC)c1OC	-	-	-	-	0	-
COc1ccc(CNC(=O)C(=O)NCc2cccnc2)cc1	0	0	0	0	0	0
C=CCn1c(SCC(=O)Nc2ccc(S(N)(=O)=O)cc2)nnc1-c1cnccn1	-	-143.3	0	0	0	0

Bioassay records from PubChem BioAssay.
